Compounds with a hit are over-represented: about 8.5% of the library has one in this group of screens.
FBPA coupling cs = coupling enzyme interference in Giardia aldolase counter-screen; hit rate 0.67% among 290,000; activity change, negative = inhibition, % at 58.2 µM, hits read low; coupling enzyme system counterscreen, AmpLite Red fluorescence; AID 2472; in the data active = activity change below about -30%
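Counterscreen lacking aldolase: glyceraldehyde-3-phosphate coupling-enzyme reagent preincubated 10 min at RT with compound (at 57.5 uM final), then substrate/coupling system with AmpLite Red added; fluorescence read at 525/598 nm after 20 min RT.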
Sfp PPTase inh = blocks B. subtilis Sfp PPTase activity; Q9F4F7; Biochemical Sfp PPTase activity, qHTS; Potency, µM, usual class: inhibitors; hit rate 3.5% among 310,000; active = well fitted curve in the direction sought with a large enough effect; inconclusive = small, poorly fitted or top-dose-only effect, or another doubt; inactive = no such curve, though single readings can be large; an effect the other way counts as inactive or inconclusive;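 note: the enzyme is Sfp with the accession as filed and its product quenches rhodamine fluorescence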
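Buffer: 50 mM Hepes-Na pH 7.6, 10 mM MgCl2, 0.01% Nonidet P-40, 0.01% BSA. Enzyme 15 nM, pre-exposed to compound 15 min; substrates then added and fluorescence change tracked over 30 min.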
ALDH1A1 block = blocks purified human ALDH1A1 activity; Purified ALDH1A1, NADH fluorescence, propionaldehyde substrate; hit rate 7.3% among 220,000; Potency, µM (highest dose often 75.3 µM), usual class: inhibitors; P00352
Target sequence (P00352 whole entry, looked up): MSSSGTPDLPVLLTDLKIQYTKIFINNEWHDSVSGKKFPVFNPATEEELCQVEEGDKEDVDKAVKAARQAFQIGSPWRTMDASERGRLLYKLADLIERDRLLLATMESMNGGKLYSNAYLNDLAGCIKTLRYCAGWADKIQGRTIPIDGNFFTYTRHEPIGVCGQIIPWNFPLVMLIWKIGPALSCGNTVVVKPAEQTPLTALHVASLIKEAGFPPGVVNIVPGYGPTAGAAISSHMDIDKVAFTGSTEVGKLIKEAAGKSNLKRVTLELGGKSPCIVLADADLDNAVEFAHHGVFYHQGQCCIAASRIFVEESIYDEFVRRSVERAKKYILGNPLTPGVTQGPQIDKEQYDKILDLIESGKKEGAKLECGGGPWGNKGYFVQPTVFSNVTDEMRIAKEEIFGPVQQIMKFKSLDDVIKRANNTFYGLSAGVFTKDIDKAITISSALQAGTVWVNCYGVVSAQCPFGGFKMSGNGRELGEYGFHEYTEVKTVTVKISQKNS
KDM4E inh = blocks human JMJD2E demethylase activity; B2RXH2; JMJD2E catalytic domain, FDH-coupled NADH fluorescence (FDH is formaldehyde dehydrogenase); Potency, µM (top dose mostly 57.1 µM), most hits filed as inhibitors; hit rate 1.6% among 230,000; AID 2147; note: nearly all actives have a fitted effect of over 50% in size
NPSR antag = antagonists of human neuropeptide S receptor cAMP signaling; CHO-NPSR cells, cAMP TR-FRET, antagonist mode; Potency, µM (highest dose often 38.3 µM), actives largely listed as inhibitors; hit rate 1% among 220,000; active = well fitted curve in the direction sought with a large enough effect; inconclusive = small, poorly fitted or top-dose-only effect, or another doubt; inactive = no such curve, though single readings can be large; an effect the other way counts as inactive or inconclusive; note: nearly all actives have a fitted effect of over 50% in size
GoLoco inh red = RGS12 GoLoco-Gai1 interaction inhibition; Gai1:RGS12 GoLoco peptide FP, rhodamine, 10 min; hit rate 0.44% among 230,000; P63096; Potency, µM (titrated, usually from 61.6 µM), most hits filed as inhibitors; active = well fitted inhibition curve with a large enough effect, not every such curve was filed as active; inactive = no such curve, though single readings can be large or run the other way; note: nearly all actives have a fitted effect of over 30% in size
Large screens that a line does not name were inactive; ! = not confirmed by another sample. Unless noted, calls come from the whole dose curve; as a rule, active = well fitted inhibition curve with a large enough effect (not every such curve was filed as active); inconclusive = small, poorly fitted or top-dose-only effect, or another doubt; inactive = no such curve, though single readings can be large or run the other way.

O=C(Nc1cc(C(F)(F)F)ccc1Cl)C(Sc1nnc(-c2cccs2)o1)c1ccccc1 (configuration not stated)	ALDH1A1 block 1µM (no result: GoLoco inh red)
O=S(=O)(NC1CCCCC1N1CCN(c2ccc(F)cc2)CC1)c1ccccc1 (configuration not stated)	none (no result: FBPA coupling cs, ALDH1A1 block, KDM4E inh, NPSR antag, GoLoco inh red)
COc1ccc(C(=O)CC(=O)C(=O)Nc2ccccc2Cl)cc1	none (no result: ALDH1A1 block, KDM4E inh, NPSR antag, GoLoco inh red)
Cc1nnn(C23CC4CC(CC(C(=O)NN)(C4)C2)C3)n1	ALDH1A1 block 1.41µM
CC(C)(C)c1ccc(-c2n[nH]c(=S)n2-c2ccccc2)cc1	none (no result: ALDH1A1 block, KDM4E inh, NPSR antag, GoLoco inh red)
Nc1c(C(=O)NCc2cccnc2)sc(=S)n1-c1ccccc1	Sfp PPTase inh 13µM, ALDH1A1 block 8.9µM
CC(C)NC(=O)/C(C#N)=C/c1ccc(N(C)C)o1	NPSR antag 12.6µM (no result: ALDH1A1 block)
O=C(N/C(=C/c1ccco1)C(=O)N1CCCC1)c1cccs1	Sfp PPTase inh 32µM
Cc1ccc(NC(=O)c2ccc(Nc3c([N+](=O)[O-])cc([N+](=O)[O-])cc3[N+](=O)[O-])cc2)cc1	ALDH1A1 block 0.56µM
Cc1ccccc1NC(=O)c1cc(C(=O)c2cc(Cl)ccc2O)cn(-c2ccccc2C)c1=O	none
Cn1cnnc1SCC(=O)Nc1ccc2c(c1)CCC2	none
CC(NC(=O)c1cc(S(=O)(=O)N(C)C)ccc1Cl)c1ccc(-n2ccnc2)cc1 (configuration not stated)	none (no result: FBPA coupling cs, ALDH1A1 block, KDM4E inh, NPSR antag, GoLoco inh red)
O=C1C[C@H](c2ccc(-c3ccccc3)cc2)N1S(=O)(=O)c1ccccc1[N+](=O)[O-]	none (no result: ALDH1A1 block, KDM4E inh, NPSR antag, GoLoco inh red)
O=C1Nc2ccccc2/C1=C/c1ccccc1F	none (no result: ALDH1A1 block, KDM4E inh, NPSR antag, GoLoco inh red)
COC(=O)CS	none (no result: FBPA coupling cs, Sfp PPTase inh, KDM4E inh, NPSR antag)
CCS(=O)(=O)Nc1cccc(C2=NN(S(=O)(=O)c3ccccc3)C(c3ccco3)C2)c1 (configuration not stated)	Sfp PPTase inh inconclusive (no result: ALDH1A1 block)
CC1=c2c(oc3cc(O)c(Nc4c(C)cc(O)cc4O)c(C)c23)=CC(=O)C1=Nc1c(C)cc(O)cc1O	GoLoco inh red 3.2µM (no result: FBPA coupling cs, Sfp PPTase inh, KDM4E inh, NPSR antag)
CC1CCN(C(=O)c2ccc3c(c2)OCO3)CC1	none (no result: FBPA coupling cs, ALDH1A1 block, KDM4E inh, NPSR antag, GoLoco inh red)
CC(C)=CCC/C(C)=C/C=C/C(C)=C/C=C/C(C)=C/C=C/C=C(C)/C=C/C=C(C)/C=C/C=C(\C)CCC=C(C)C	Sfp PPTase inh inconclusive (no result: FBPA coupling cs, ALDH1A1 block, KDM4E inh, NPSR antag)
CC(Cl)C(=O)c1ccc2c(c1)CCN2C(=O)C1CC1 (configuration not stated)	ALDH1A1 block 1.4µM, KDM4E inh inconclusive
CC/C=C\C/C=C\C/C=C\C/C=C\C/C=C\CCCCCC(=O)O	Sfp PPTase inh inconclusive (no result: NPSR antag)
COc1ccc(NC(=S)N2CCN(C(c3ccccc3)c3ccccc3)CC2)cc1OC	ALDH1A1 block inconclusive
CC1(C)Cc2c(c(N3CCCC3)nc3sc4c(N5CCNCC5)ncnc4c23)CO1	ALDH1A1 block inconclusive, KDM4E inh inconclusive
CC1(C)Cc2c(C#N)c(N)sc(=S)c2CO1	Sfp PPTase inh 45µM, ALDH1A1 block 11µM, KDM4E inh inconclusive
O=C(CN1C(=O)c2ccccc2C1=O)Nc1cccc2cccnc12	NPSR antag inconclusive
O=C(c1ccccc1)c1ccccc1	ALDH1A1 block 25.1µM! (no result: KDM4E inh, NPSR antag)
O=P1(O)Oc2c(c(-c3ccccc3)cc3ccc4ccccc4c23)-c2c(-c3ccccc3)cc3ccc4ccccc4c3c2O1	KDM4E inh inconclusive (no result: NPSR antag)
O=c1[nH]c2cc(S(=O)(=O)CCO)ccc2o1	none
COc1ccc(NC(=O)N2CCCC(C(=O)NCc3ccccc3F)C2)cc1 (configuration not stated)	none (no result: ALDH1A1 block, KDM4E inh, NPSR antag, GoLoco inh red)
COc1ccc(NC(=O)C2Cc3ccccc3O/C2=N\O)cc1 (configuration not stated)	none (no result: ALDH1A1 block, KDM4E inh, NPSR antag, GoLoco inh red)
Cc1cc(C)n(-c2ccc(C(=O)OCC(=O)c3ccc(Br)s3)cc2)n1	ALDH1A1 block 22µM, NPSR antag inconclusive
Cc1ccc(/C=C(\C#N)C(=O)NC(C)C)o1	ALDH1A1 block inconclusive
COc1ccc(Oc2ncc3nc(C)c(=O)n(Cc4ccc(F)cc4)c3n2)cc1	ALDH1A1 block 25µM (no result: KDM4E inh, NPSR antag)
O=C(CC(SCCO)c1ccc(F)cc1)c1ccco1 (configuration not stated)	ALDH1A1 block 28µM
CCOc1ccc(CN(C)C(=O)c2ccc(NC(=O)CC3SC(N4CCCC4)=NC3=O)cc2)cc1 (configuration not stated)	none (no result: FBPA coupling cs, ALDH1A1 block, KDM4E inh, NPSR antag, GoLoco inh red)
O=[N+]([O-])c1ccccc1S(=O)(=O)N1CCN(CC2CC=CCC2)CC1 (configuration not stated)	Sfp PPTase inh inconclusive, ALDH1A1 block 14.1µM, KDM4E inh inconclusive
CCC(=O)c1cn(CC(=O)Nc2ccc(OC)cc2)c2ccccc12	none (no result: ALDH1A1 block, KDM4E inh, NPSR antag, GoLoco inh red)
Cc1ccccc1OCC(=O)N/N=C/c1cccc(Oc2ccc([N+](=O)[O-])cc2[N+](=O)[O-])c1	FBPA coupling cs -49.5
COc1ccc(NC(=S)NCCc2ccc(S(N)(=O)=O)cc2)c(OC)c1	Sfp PPTase inh inconclusive, ALDH1A1 block 22.4µM
CC(=O)OC/C=C(C)/C=C/C=C(C)/C=C/C1=C(C)CCCC1(C)C	ALDH1A1 block 22µM! (no result: NPSR antag)
CC(=O)c1ccccc1Oc1nc(CN2CCOCC2)nc2scc(-c3cccs3)c12	Sfp PPTase inh inconclusive, ALDH1A1 block 22.4µM, KDM4E inh inconclusive, NPSR antag inconclusive
Cc1nc2ccccc2oc1=O	none (no result: NPSR antag)
O=C(O)c1ccc(-n2c(-c3ccccc3)n[nH]c2=S)cc1	Sfp PPTase inh 79.4µM, ALDH1A1 block inconclusive, KDM4E inh inconclusive
O=C(Cc1nc2ccccc2[nH]1)c1ccc(Cl)cc1	none (no result: ALDH1A1 block, KDM4E inh, NPSR antag, GoLoco inh red)
CC1=C(/C=C/C(C)=C/C=C/C(C)=C\CO)C(C)(C)CCC1	ALDH1A1 block 25µM (no result: FBPA coupling cs, KDM4E inh, NPSR antag)
O=C1CC(c2ccco2)CC(O)=C1C=Nc1ccccc1-c1ccccc1 (configuration not stated)	ALDH1A1 block inconclusive, KDM4E inh inconclusive
Oc1c(C(Nc2cccc(C(F)(F)F)c2)c2cccnc2)ccc2cccnc12 (configuration not stated)	Sfp PPTase inh inconclusive, ALDH1A1 block 20µM, KDM4E inh inconclusive
C/C(CC(=O)N1CCN(C=O)CC1)=N\NC(=O)c1cc2ccccc2cc1O	KDM4E inh 28µM
O=C1c2ccccc2C(=O)C12OC2c1cccc2ccccc12 (configuration not stated)	FBPA coupling cs -58.0, Sfp PPTase inh 28.2µM, ALDH1A1 block 1µM, KDM4E inh inconclusive, NPSR antag inconclusive
COc1cc(/C=N/NC(=S)Nc2cccc(S(=O)(=O)N(C)C)c2)cc(OC)c1O	ALDH1A1 block 22µM, KDM4E inh inconclusive
CC12CCC(C(=O)Nc3ccc(Br)cn3)(OC1=O)C2(C)C (configuration not stated)	none
Cc1cc(C(=O)O)ccc1-c1ccc(/C=C2\NC(=O)N(Cc3ccc(F)cc3)C2=O)o1	Sfp PPTase inh inconclusive, KDM4E inh inconclusive (no result: ALDH1A1 block)
CCOC(=O)C1CCCN(C2CC(=O)N(c3ccc(C(C)C)cc3)C2=O)C1 (configuration not stated)	ALDH1A1 block 10µM
CCC1=C/C(=C/c2sc3ccccc3[n+]2CC)CC(C)(C)C1	Sfp PPTase inh 35µM, ALDH1A1 block inconclusive
COC(=O)c1ccc(C2/C(=C(/O)c3ccc(OC)cc3)C(=O)C(=O)N2c2cc(C)on2)cc1 (configuration not stated)	ALDH1A1 block 13µM
Cc1ccc(/C([O-])=C(/C(=S)Nc2ccc(SC(F)F)cc2)[n+]2ccccc2)cc1[N+](=O)[O-]	FBPA coupling cs -31.4, Sfp PPTase inh 12.6µM, ALDH1A1 block 4.47µM
CCOc1ccc(N(CC(=O)NCc2ccco2)C(=O)CCC(=O)Nc2ccccn2)cc1	none (no result: ALDH1A1 block, KDM4E inh, NPSR antag, GoLoco inh red)

From PubChem
